# Results reported in PubChem BioAssay AID602162 (NMMLSC, 2011).
# Screen size: about 360,000 compounds; about 690 (0.19%) were called active. Shown is part of a subset that was picked to be rich in actives. Unmarked numbers belong to inactive results.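 How the source made its calls: active means fluorescence ratio to DMSO below 75%, the collection mean minus 3 SD; inconclusive means too few cells collected in the well; inactive means the rest.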
# Target: ATP-binding cassette sub-family B member 6 (Homo sapiens) (UniProt Q9NP58)
# Sequence (Q9NP58 whole entry, looked up): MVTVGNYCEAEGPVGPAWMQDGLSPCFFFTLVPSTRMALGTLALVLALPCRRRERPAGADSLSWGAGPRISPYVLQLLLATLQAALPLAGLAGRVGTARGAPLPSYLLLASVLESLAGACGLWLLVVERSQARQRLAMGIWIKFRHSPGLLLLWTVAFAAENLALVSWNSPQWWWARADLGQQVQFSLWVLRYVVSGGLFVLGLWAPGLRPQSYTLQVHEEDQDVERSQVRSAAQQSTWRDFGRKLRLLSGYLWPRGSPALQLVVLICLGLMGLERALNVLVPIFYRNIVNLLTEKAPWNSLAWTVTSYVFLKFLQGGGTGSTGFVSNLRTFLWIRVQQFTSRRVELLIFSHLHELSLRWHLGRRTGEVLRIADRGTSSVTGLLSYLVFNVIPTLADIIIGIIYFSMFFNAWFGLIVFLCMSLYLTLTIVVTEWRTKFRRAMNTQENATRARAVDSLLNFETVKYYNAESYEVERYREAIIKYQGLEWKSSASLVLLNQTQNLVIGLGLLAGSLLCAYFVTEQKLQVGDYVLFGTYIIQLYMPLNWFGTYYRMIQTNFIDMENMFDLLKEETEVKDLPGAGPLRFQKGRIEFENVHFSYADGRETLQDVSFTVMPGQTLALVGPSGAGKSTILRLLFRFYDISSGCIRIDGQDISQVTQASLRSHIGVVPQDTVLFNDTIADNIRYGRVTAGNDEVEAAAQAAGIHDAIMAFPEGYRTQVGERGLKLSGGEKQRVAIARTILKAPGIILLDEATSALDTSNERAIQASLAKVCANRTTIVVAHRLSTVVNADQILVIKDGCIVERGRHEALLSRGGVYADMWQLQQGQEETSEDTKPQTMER
# Experiment: ABCB6 transporter inhibitors, primary screen, K562-ABCB6 cells, flow cytometry, MLPCN library (AID 602162);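 further: signal is porphyrin accumulated inside mitochondria; 100% equals median channel fluorescence of DMSO control wells; lower ratio means ABCB6 inhibition with less porphyrin fluorescence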
# Details: K562-ABCB6 porphyrin accumulation, 1 h, at 10 µM, stronger effect = lower value
row,SMILES,fluorescence ratio to DMSO
1,COCCNC(=O)C(OC(=O)c1cccs1)c1ccc(F)cc1 (stereo not drawn),100%
2,Cc1sc2ncn(CC(=O)NCCCC(=O)N(C)Cc3ccccc3)c(=O)c2c1C,97%
3,COc1ccccc1N1CCN(C(=O)CCS(=O)(=O)c2ccc3c(c2)NC(=O)C(C)S3)CC1 (stereo not drawn),102%
4,COc1ccc(S(=O)(=O)N2CCOCC2)cc1NC(=O)CSc1ncnc2ccccc12,92%
5,Cc1ccc(Cl)cc1N1CCN(C(=O)c2cccc3c(=O)c(C)c(-c4ccccc4)oc23)CC1,73% (active)
6,COc1ccccc1NC(=O)c1ccc(N2CC3CC(C2)c2cccc(=O)n2C3)c(NC(=O)c2cccnc2)c1 (stereo not drawn),100%
7,COc1ccc(CCNS(=O)(=O)c2ccc(F)cc2)cc1OC,62% (active)
8,CCOc1ccc(OCC(=O)OC(C)C(=O)NC2CCCCC2C)cc1 (stereo not drawn),99%
9,CCOc1ccc(S(=O)(=O)NCCC(=O)N2CCCCCCC2)cc1,98%
10,Cc1ccccc1OCC(=O)Nc1nnc(S(=O)(=O)N2CCCC2)s1,56% (active)
11,CC(C)(C)Cc1c(C2CCCCC2)nc2ccc(Br)cn12,101%
12,O=C(Nn1cnc2ccccc2c1=O)c1ccc([N+](=O)[O-])cc1Cl,98%
13,O=C1C=C(c2cccc(Br)c2)C[C@@H](c2ccc(F)cc2)C1,101%
14,CCOC(=O)N1CCN(C(=O)CN(C2CCCCC2)S(C)(=O)=O)CC1,73% (active)
15,CC(=O)Nc1ccccc1C(=O)C(=O)Nc1ccc(F)cc1,104%
16,COc1ccc(NC(=O)/C(Cl)=C(/Cl)S(=O)Cc2ccc(C)cc2)cn1 (stereo not drawn),19% (active)
17,COc1ccc(CNC(=O)COC(=O)c2c(C)nn(-c3ccccc3)c2C)cc1OC,98%
18,CCCn1c(O)c(CN2CCCC(C)C2)c(C)c(C#N)c1=O (stereo not drawn),96%
19,CC(C)[C@H](NC(=O)Nc1ccc(S(N)(=O)=O)cc1)C(=O)O,107%
20,Cc1cc(C)c(C(=O)CSc2nc(C)cc(=O)[nH]2)c(C)c1,101%
21,COc1ccccc1C(=O)c1ccccc1C(=O)c1ccccc1,102%
22,Cc1nccn1-c1ccc(NC(=O)[C@H]2O[C@@H](n3ccc(=O)[nH]c3=O)[C@H](O)[C@@H]2O)cc1,99%
23,Cc1ccccc1Cn1c(C)c(C(=O)NCc2cccc(C(F)(F)F)c2)sc1=O,98%
24,O=C(NCc1cccs1)C(=O)NCC1OCCCN1S(=O)(=O)c1ccc(F)cc1 (stereo not drawn),103%

row,SMILES,fluorescence ratio to DMSO
1,COc1ccc(CCNC2=C(Cl)C(=O)N(Cc3ccccc3)C2=O)cc1OC,73% (active)
2,CC1CCCC(NC(=O)c2cc(-c3ccncc3)nc3ccccc23)C1C (stereo not drawn),96%
3,CCCn1c(N)c(C(=O)CSc2nnc(-c3cccnc3)n2-c2ccc(C)cc2C)c(=O)[nH]c1=O,101%
4,CC1CCN(S(=O)(=O)c2nnc(NC(=O)COc3ccccc3F)s2)CC1,100%
5,O=S1(=O)CC(N2CCN(Cc3ccccc3F)CC2)CN1Cc1cn(Cc2cccc(C(F)(F)F)c2)nn1 (stereo not drawn),96%
6,CCOC(=O)[C@]12CCC=C1N(Cc1ccco1)C(=O)[C@H](CC(=O)NCc1cccc(C(F)(F)F)c1)C2,107%
7,CCCOc1ccc(C(=O)C(CCC(CNCC)C(=O)c2ccc(OCCC)cc2)CNCC)cc1 (stereo not drawn),94%
8,CCCCc1nc2ccc(F)cc2cc1C,95%
9,C=CCc1cccc(/C=N/NC(=O)COc2ccc(-n3cnnn3)cc2)c1O,93%
10,O=S(=O)(c1ccc(F)cc1)n1ccc(-c2cnc(-c3ccccc3)s2)n1,91%
11,CCc1ccc(-c2cc(C(=O)NN3CCN(C)CC3)c3ccccc3n2)cc1,99%
12,CCC(=O)N1c2ccccc2NC2=C(C(=O)CCC2)C1c1ccco1 (stereo not drawn),101%
13,Cc1ccc2nc3c(cc(C(=O)NCCc4ccccc4)c(=N)n3CC3CCCO3)c(=O)n2c1 (stereo not drawn),66% (active)
14,COc1ccccc1C(=O)Nn1cnnc1,100%
15,O=C(CSc1nnc(-c2cccnc2)n1CCc1ccccc1)NCc1ccccc1,110%
16,COc1ccc(CCNc2nc(C)cc(C)n2)cc1OC,95%
17,Nc1nc(COC(=O)CCC(=O)c2ccc(Cl)cc2)nc(Nc2ccccc2)n1,94%
18,COC(=O)Cc1nc2c(N)nc(N)nc2[nH]c1=O,97%
19,C=C1CCN([C@H](C(=O)NCc2cc(OC)c(OC)c(OC)c2)C(C)C)S(=O)(=O)c2ccccc21,97%
20,Cc1cccc(C(=O)Nc2ccc(Oc3cnccn3)cc2)c1,98%
21,O=C(Cn1cnc2ccccc2c1=O)NNC(=O)c1ccccc1F,97%
22,COC(=O)c1cc(NC(=O)CN2CCC(C(N)=O)(N3CCCCC3)CC2)cc(C(=O)OC)c1,104%
23,CC1CCCCC1NC(=O)NC(=O)COC(=O)C1=NN(c2ccccc2)C(=O)CC1 (stereo not drawn),102%
24,COc1ccc(C(=O)OCC(=O)c2ccc(Cl)s2)c(OC)c1OC,101%

row,SMILES,fluorescence ratio to DMSO
1,Cc1c(C(=O)NC(=S)NCc2cccnc2)oc2ccccc12,99%
2,Cc1cccc(C)c1NC(=O)COC(=O)c1c(C)nn(-c2ccccc2)c1C,100%
3,Cc1ccccc1OC(=O)Cn1c(C(F)(F)F)nc2ccccc21,93%
4,C=CCn1c(SCC(=O)NC(=O)Cc2ccccc2)nc2ccccc2c1=O,99%
5,COc1cc(NS(=O)(=O)c2ccc(NC(=O)c3ccc(S(=O)(=O)N4CCCCC4)cc3)cc2)ncn1,102%
6,Cc1nn(-c2ccccc2)c2[nH]c(C(F)(F)F)cc(=O)c12,87%
7,COc1ccc(-c2c(NC(=O)c3ccco3)oc3ccc(Cl)cc3c2=O)cc1,97%
8,O=C(O)c1ccn(COc2ccc(Br)cc2)n1,95%
9,C=CCn1c(CNS(=O)(=O)c2ccc(Br)cc2)nnc1SC,96%
10,O=C(c1cccc(S(=O)(=O)N2CCCC2)c1)N(Cc1ccco1)C1CCS(=O)(=O)C1 (stereo not drawn),97%
11,Cc1cccc(NC(=O)c2nc(S(=O)(=O)Cc3ccccc3)ncc2Cl)c1,59% (active)
12,O=C(Cc1cccs1)NCc1cccc(C(F)(F)F)c1,68% (active)
13,COc1cc([N+](=O)[O-])ccc1NC(=S)N1CCN(c2ccccn2)CC1,98%
14,COc1cccc(N(CC(=O)NCCSc2ccccn2)S(C)(=O)=O)c1,99%
15,CCC(=O)Nc1cccc(NC(=O)CSc2nnc(-c3ccc(NS(C)(=O)=O)cc3)n2C)c1,103%
16,CCCOc1cccc(C(=O)Nc2ccccc2C(=O)N2CCN(C)CC2)c1,99%
17,Cc1ccc2c(C)c(C(=O)N(C)Cc3ccncn3)oc2c1C,96%
18,Cc1ccc(CN(C(=O)c2sc3ccccc3c2Cl)C2CCS(=O)(=O)C2)cc1 (stereo not drawn),95%
19,COc1cccc(N(CC(=O)N2CCc3ccccc3C2)S(C)(=O)=O)c1,73% (active)
20,O=C(CSc1nnc(SCc2ccc(Cl)cc2)s1)N/N=C/c1ccccc1Cl,115%
21,Cc1ccc(CNC(=O)c2ccc(CS(=O)Cc3cccc(Cl)c3)o2)cc1 (stereo not drawn),102%
22,COc1ccc(CN2C(=O)CC(Cc3ccc(C)cc3)C2=O)cc1OC (stereo not drawn),97%
23,CCOC(=O)Cc1csc(NC(=O)CN(C)S(=O)(=O)c2ccc3c(c2)CCC(=O)N3)n1,98%
24,COc1cc(CN2CCCC(C(=O)c3ccc(SC)cc3)C2)cc(Cl)c1O (stereo not drawn),96%

row,SMILES,fluorescence ratio to DMSO
1,COc1ccc(CCNS(=O)(=O)c2ccc(Cl)s2)cc1OC,88%
2,Cc1ccc(S(=O)(=O)N2C[C@@H]3CCCC[C@@H]3[C@@H](C)[C@H]2c2cn(Cc3ccccc3)c3ccc(F)cc23)cc1,97%
3,Cc1ccc(CCNC(=O)c2ccc3nc4ccccc4c(=O)n3c2)cc1,100%
4,COc1cccc(NC(=O)CS(=O)(=O)c2cn(CC(=O)N3CCOCC3)c3ccccc23)c1,97%
5,CCOc1ccc(NC(=O)CC2NCCNC2=O)cc1 (stereo not drawn),73% (active)
6,O=C(Cc1ccc([N+](=O)[O-])cc1)NCCS(=O)(=O)N1CCN(c2ccccc2)CC1,107%
7,O=C1CCCC2=C1C(c1cccs1)n1nc(SCc3ccccc3)nc1N2 (stereo not drawn),55% (active)
8,CN(CC(=O)NC(=O)Nc1ccccc1F)Cc1ccccc1,97%
9,Cc1cccc(CS(=O)(=O)c2ncc(Cl)c(C(=O)Nc3ccc(F)cc3)n2)c1,44% (active)
10,Cc1cccc(OCCNC(=O)CSc2ccc(C(F)(F)F)cc2[N+](=O)[O-])c1,98%
11,CCC(C)NC(=O)CN(C1CCCCC1)S(C)(=O)=O (stereo not drawn),98%
12,OCCC1CN(Cc2ccc(Oc3ncccn3)cc2)CCN1CCc1ccccc1 (stereo not drawn),101%
13,CCn1c(COc2ccccc2)nnc1SCC(=O)Nc1ccc2c(c1)OCCO2,73% (active)
14,COc1cc2[nH]c(=S)n(Cc3ccc(C)o3)c(=O)c2cc1OC,100%
15,CC1(C)O[C@@H]2[C@H](O1)[C@@H](COS(=O)(=O)O)O[C@H]2n1cnc2c(=O)[nH]cnc21,98%
16,COc1ccccc1S(=O)(=O)NCc1ccc(C(=O)N(C)Cc2ccc(F)cc2)cc1,92%
17,CCOC(=O)C1CSC(CC(=O)Nc2ccc(OCC)cc2)C(=O)N1 (stereo not drawn),95%
18,CCOc1ccc(NC(=O)CCC(=O)NNC(=O)NC2CCCCC2)cc1,98%
19,CC12CCCCC1=CC(=O)CC2 (stereo not drawn),101%
20,COCCCNc1ccn2nc(-c3ccc(CC(C)C)cc3)cc2n1,100%
21,O=C1COc2ccc(S(=O)(=O)NCCc3ccc(Cl)cc3)cc2N1,93%
